# Screening data deposited in PubChem BioAssay by National Center for Advancing Translational Sciences (NCATS).
# Shiga inhibitor – blocks Shiga toxin action in Vero cells; Vero cells, Shiga toxin protein synthesis inhibition reporter; inhibition, % at 38.7 µM; 9.2% of 290,000 active; AID 2315; in the data active = inhibition mostly above about 28%, no sharp cut-off; inactive = mostly below about 43%
# CHX counter – counter-screen for Shiga toxin inhibitors: cycloheximide protein synthesis inhibition; cell reporter, cycloheximide protein synthesis inhibition counterscreen; max response, %; 12% of 300,000 active; AID 2314; in the data active = max response mostly above about 13%, no sharp cut-off; inactive = mostly below about 14%; also: read at 38.3 µM for the half of the compounds with a filed dose
# Pf growth 96h – inhibits malaria parasite growth, 96 h; Potency, µM (series often up to 28.7 µM), most hits filed as inhibitors; 6.9% of 320,000 active; P. falciparum luciferase reporter growth, 96 h; AID 504834
#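 P. falciparum expressing integrated firefly luciferase, in erythrocytes at 2% hematocrit, 0.05% parasitemia, incubated with compounds 96 h at 37 C, 5% CO2. Growth inhibition read as loss of luminescence; two-generation exposure targets delayed-death apicoplast inhibitors.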
# Pf growth 48h – P. falciparum growth inhibition at 48 hours (one generation) | 5.9% of 310,000 active | P. falciparum luciferase growth in erythrocytes, 48 h | AID 504832 | Potency, µM (top dose mostly 28.7 µM), actives largely listed as inhibitors
#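 First compound was added to culture medium, then infected red cells at 0.1% parasitemia and 2% hematocrit (final). After incubation at 37 C under 5% CO2, luciferase detection reagent was dispensed and light output recorded.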
# HCMV inh – blocks human cytomegalovirus replication; HFF cells, HCMV-luciferase reporter, 72 h; hits give low values; activity change, negative = inhibition, % at 57.5 µM; 4.5% of 410,000 active; in the data active = activity change below about -60%; inconclusive = no clear call, values can overlap the other calls; inactive = above about -39%
#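 Two compound doses tested in HFFs infected with HCMV-luciferase, MOI 1 PFU/cell, 72 h at 37C. Lysate luminescence read with OneGlo; data normalized against buffer-only and 10uM Salinomycin inhibitor controls.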
# HCV inh – HCV inhibition; Huh7.5.1 HCVcc-Cre infection, luciferase reporter, 44 h; Potency, µM (highest dose often 41.8 µM), actives largely listed as inhibitors; 3.4% of 340,000 active; AID 651820
#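 Infectious HCVcc-Cre (~0.5 moi) was added to cells just after compound, with cells seeded 4 h earlier at 1,000 per well. Luciferase activity after 44 h culture reported infection; substrate was incubated 15 min at room temperature before reading.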
# A number is an active result; i = inactive; ? = inconclusive; nt = not tested or not shown; + = active, no number; ! = a repeat was not active; [ ] = dose if it differs, or a comment. Hits are enriched below; roughly 21% of the tested compounds scored in any of these assays. Unless noted, calls follow the shape of the dose curve; as a rule, active = well fitted inhibition curve with a large enough effect; inconclusive = small, poorly fitted or top-dose-only effect, or another doubt; inactive = no such curve, though single readings can be large or run the other way.
SMILES,Shiga inhibitor,CHX counter,Pf growth 96h,Pf growth 48h,HCMV inh,HCV inh
CC(C)(C)OC(=O)NCC(=O)NNC(=O)C(C(=O)OCc1ccccc1)c1ccccc1 (centres undefined),nt,nt,nt,nt,i,nt
CCOC(=O)[C@]12Cc3c(cc(OC)c(OC)c3OC)[C@H]1N(Cc1ccccc1)C(=O)c1cc(F)c(F)cc12,nt,nt,nt,nt,-61.4,nt
O=C(NCCC1=CCCCC1)C1CC(=O)N(Cc2ccccc2)C1 (centres undefined),i,i,i,i,i,i
CCOC(=O)CSc1nnc([C@H](Cc2ccccc2)NC(=O)OC(C)(C)C)o1,i,i,?,?,i,i
CCNS(=O)(=O)c1ccc(CCC(=O)N2CCC(C)CC2)cc1,i,i,i,i,i,?
CCCN1CCC(=O)N(C(CSc2ccc(Br)cc2)CC(C)C)CC1 (centres undefined),89.4,36.1,nt,nt,nt,nt
Cc1noc(C)c1-c1ccc2ncnc(NCc3ccccc3C(F)(F)F)c2c1,i,i,nt,nt,nt,nt
Cc1cc(C(=O)COc2cccnc2[N+](=O)[O-])c(C)n1Cc1ccco1,i,i,i,i,i,?
O=C(Nc1ccc(Cl)cc1)Nc1nc(-c2ccccc2O)cs1,20,i,?,1.7µM,-66,?
Cn1cc([C@@H]2C[C@H]3CN(Cc4cccc(Cl)c4)C(=O)[C@]34CCCN24)c2ccccc21,i,i,?,12µM,i,?
CCCCOc1ccc(C(=O)N/C(=C\c2cccc([N+](=O)[O-])c2)C(=O)OC(C)C)cc1,i,i,0.47µM,0.59µM,i,i
CCOc1ccc(CCNC(=O)C2Cc3ccccc3N2C(=O)CC)cc1OCC (centres undefined),nt,nt,nt,nt,i,nt
O=C(c1ccc(F)cc1)N1CCN2C(=O)c3ccccc3C12c1ccccc1 (centres undefined),i,i,?,i,i,i
Cc1ccc(CNC(=O)[C@]2(C(F)(F)F)C[C@H](CCc3ccccc3)CCCO2)o1,i,i,nt,nt,nt,nt
COc1ccccc1-c1ccc(SCC(=O)NC2CCCC2)nn1,nt,nt,i,i,i,i[8.37 µM]
O=C(NC1CC1)C1CCN(c2nc3ccccc3s2)CC1,63.2,22.8,i,i,i,i
COc1ccc(OCC#CCN2CC(C)OC(C)C2)cc1 (centres undefined),i,i,?,i[5.75 µM],i,i
CC1(C(=O)NCc2ccc3c(c2)OCO3)CCN1C(=O)CCc1ccc(Cl)cc1Cl (centres undefined),nt,nt,nt,nt,i,nt
CC(C)COc1ccc(C(=O)N/C(=C\c2cccc([N+](=O)[O-])c2)C(=O)OC(C)C)cc1,i,i,i,0.15µM,i,i
CCOC(=O)C1=C(O)c2ccccc2C(=O)/C1=C\c1ccc(CC)cc1,58.5,31.4,?,3.29µM,nt,?
CN1C(=O)C(=Cc2ccccc2OCCOc2ccc([N+](=O)[O-])cc2)C(=O)N(C)C1=O,i,i,12µM,i,i,i
CC1=CCC(COC(=O)Nc2ccccc2)CC1 (centres undefined),82,51,i,i,i,i
COc1ccc(OCC#CCN2CCCCCC2)cc1,i,12,i,i,i,i
CCc1ccc(OCC(=O)NC(C)C)cc1,110.7,27.1,i,i,i,i
Oc1[nH]c2ccc(Br)cc2c1N=NC(=S)Nc1ccc(F)cc1,i,i,?,?,i,?
SMILES,Shiga inhibitor,CHX counter,Pf growth 96h,Pf growth 48h,HCMV inh,HCV inh
CCOC(=O)N1CCN(CC(O)COc2ccc(-c3ccccc3)cc2)CC1 (centres undefined),i,i,?,i,i,i
Cc1cc(N2CCN(c3ccccc3)CC2)n2cnnc2n1,nt,nt,nt,nt,i,nt
O=C(/C=C/c1ccc(Br)o1)Nc1nccs1,95,39,i,i,i,i
COc1ccc(OC)c(CNC(=O)CSc2c3c(nc4cc(Cl)ccc24)CCCC3)c1,nt,nt,nt,nt,-60.4,nt
COc1ccc(CNC(=O)c2ccc3c(c2)N=C(C)c2c(C)ccc(C)c2S3)cc1,nt,nt,nt,nt,i,nt
COc1ccc(C(=O)N2CCCC(c3ccccc3)C2)cc1 (centres undefined),i,i,nt,i,i,i
CCCCN(CC)CCNC(=O)Cn1cc2c(n1)-c1c(oc(C(=O)N3CCCC3)c1C)CC2,i,i,?,?,-61!,i
O=C(Cn1ncc2c3ccccc3n(Cc3ccccc3F)c2c1=O)N1CCCCCC1,nt,nt,nt,nt,i,nt
COC(=O)[C@@]1(Sc2ccc(OC)cc2)CC(=O)N(c2ccc(OC)cc2)[C@@H]1c1ccc(OC(C)C)c(OC)c1,nt,nt,nt,nt,i,nt
CNC(=S)N=Nc1c(O)[nH]c2ccc(C(C)C)cc12,i,i,6.6µM,?,i,?
CCC(C(=O)OC)n1cnc2c(nnn2-c2ccc(C)cc2)c1=O (centres undefined),22,12,i,i,i,i
Cc1cccc(NC(=O)CN2CCN(C(=O)CN3C(=O)NC4(CCCCC4C)C3=O)CC2)c1C (centres undefined),nt,nt,nt,nt,i,i
CN1CCN(Cc2cc(COCc3ccccc3)c3cccnc3c2O)CC1,i,17.0,2.33µM,2.08µM,?,3.16µM
O=C(O)Cc1csc(-c2ccccc2)n1,i,i,i[1.15 µM],i,-63.2,i
Cc1nc2nncn2c(N2CCN(c3ccccc3)CC2)c1C,nt,nt,nt,nt,-74.5,nt
COc1ccccc1CNC(=O)COc1ccc(S(=O)(=O)N2CCOCC2)cc1,nt,nt,?,?,i,i
CCc1cccc(NC(=O)C2CCN(S(=O)(=O)c3ccc4c(c3)NC(=O)CO4)CC2)c1,i,i,i,i,i,?
Cc1ncoc1C(=O)Nc1nccs1,i,i,i,i,i,i
CNC(=O)c1cccc(-c2ccc3ncc(-c4cccc(C(=O)NCCN(C)C)c4)n3n2)c1,nt,nt,nt,nt,i,nt
CCCc1nc2ccccc2n1CCc1ccccc1,i,i,3.7µM,3.3µM,-74,i[0.335 µM]
CC(C)c1ccc2oc(-c3ccc(Cl)c(NC(=O)c4cccs4)c3)nc2c1,nt,nt,nt,nt,i,nt
COc1ccc(NC(=O)Cn2c(=O)oc3cc(S(=O)(=O)NC(C)C)ccc32)cc1OC,nt,nt,nt,nt,i,nt
CC(C)CCC1(CCNC(C)c2cccs2)CCOC(C)(C)C1 (centres undefined),i,i,13µM,?,i,i
Clc1ccc(N(CC2CO2)CC2CO2)cc1 (centres undefined),nt,nt,nt,nt,i,i
CC1CNCCN1S(=O)(=O)c1cccc2cnccc12 (centres undefined),i,i,i,?,-64.3!,?
Cc1nn(-c2cccc(Cl)c2)nc1C(=O)Nc1cccc(C(=O)NC2CC2)c1,nt,nt,?,15µM,i,10µM
Fc1ccc(C(c2nnnn2C2CCCC2)N2CCN(Cc3ccccc3)CC2)cc1 (centres undefined),i,i,nt,9.28µM,i,i
CC(C)[C@H](NC(=O)OC(C)(C)C)c1nnc(S(=O)(=O)Cc2c(F)cccc2Cl)o1,i,34,nt,i,-76,?
COc1ccc(CN2CCCC(C(=O)N3CCCCC3)C2)cc1OC (centres undefined),i,i,i,i,i,i
